p53ts 32C tox – cytotoxicity in p53ts cells at permissive temperature. AID 924. H1299-p53A138V at 32C, ATP luminescence viability, 24 h. Potency, µM (highest dose often 46.1 µM), for inactives: at the top dose activity change, negative = cytotoxicity, actives largely listed as cytotoxic. hit rate 0.93% among 130,000;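 further: 0% = DMSO and -100% = full killing by reference compound; nearly all actives have a fitted effect of over 55% in size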
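Cells: H1299 p53ts (A138V), 600/well, pre-incubated 16–30 h at 37C. Cpd up to 46 uM, 24 h, 32C. Readout: ATPlite luminescence, 20 min RT. Normalization: DMSO vs tamoxifen 100 uM. AC50 by Hill equation.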
p53ts 39C tox – p53ts cell cytotoxicity, nonpermissive temperature; H1299-p53A138V viability at 39C, ATP luminescence, 24 h; Potency, µM (titrated, usually from 46.1 µM), without a hit: at the highest dose activity change, negative = cell killing, most hits filed as cytotoxic; hit rate 1.5% among 130,000; AID 902; further: nearly all actives have a fitted effect of over 55% in size
FLuc inh – firefly luciferase inhibition; P08659; hit rate 2.2% among 72,000; purified firefly luciferase, luminescence, 8 min; Potency, µM (highest dose often 57.1 µM), for the others: at the highest dose activity change, negative = inhibition, most hits filed as inhibitors; further: nearly all actives have a fitted effect of over 40% in size
Target sequence (P08659 whole entry, looked up): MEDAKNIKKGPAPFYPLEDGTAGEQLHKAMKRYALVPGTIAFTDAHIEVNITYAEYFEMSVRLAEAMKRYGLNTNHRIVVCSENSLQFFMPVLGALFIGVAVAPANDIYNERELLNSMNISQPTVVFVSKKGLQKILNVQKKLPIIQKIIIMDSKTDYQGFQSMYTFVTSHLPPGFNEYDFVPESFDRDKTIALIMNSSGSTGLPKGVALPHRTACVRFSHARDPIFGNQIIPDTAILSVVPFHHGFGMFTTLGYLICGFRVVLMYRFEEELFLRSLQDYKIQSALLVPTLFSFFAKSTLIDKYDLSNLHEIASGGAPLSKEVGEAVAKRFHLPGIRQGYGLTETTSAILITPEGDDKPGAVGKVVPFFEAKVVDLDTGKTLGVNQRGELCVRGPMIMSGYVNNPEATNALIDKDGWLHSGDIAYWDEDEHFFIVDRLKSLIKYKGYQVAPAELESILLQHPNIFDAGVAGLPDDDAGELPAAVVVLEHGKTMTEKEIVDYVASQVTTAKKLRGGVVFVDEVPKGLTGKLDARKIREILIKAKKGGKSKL
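Titration-based qHTS; buffer 50 mM imidazole pH 7.2, 50 mM KCl, 7 mM MgCl2, 10 uM ATP, 0.01% Tween 20, 0.05% BSA; luciferase/luciferin detector mix added after compound; 8 min, ambient; luminescence.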
* hit, by the source's call; [ ] = another dose, or the depositor's remark. A selection: hits, their analogues and other compounds. The true share with any hit is near 2.5%. The call rests on the fitted dose curve; in most records, active means well fitted curve in the direction sought with a large enough effect; inconclusive means small, poorly fitted or top-dose-only effect, or another doubt; inactive means no such curve, though single readings can be large; an effect the other way counts as inactive or inconclusive. Unless noted, on the % scale 0 is the no-effect control and ±100 the full control effect; potency means the concentration at half of the fitted maximal effect.

Screening COc1ccc(CCC(=O)Nc2ccc(-c3noc(-c4ccc(OC)c(OC)c4)n3)cc2)cc1 returned p53ts 32C tox -13%, p53ts 39C tox -3% and FLuc inh 2%.
Cc1noc(C)c1C(=O)N1CCC2(CCCN(c3ccccn3)C2)CC1 was read as p53ts 32C tox 6%, p53ts 39C tox 17% and FLuc inh 1%[11.4 µM].
Screening O=C(CSc1nc2ccccc2nc1Cc1ccc(Cl)cc1)N1CCN(c2ccccc2F)CC1 returned p53ts 32C tox 7% and p53ts 39C tox -4%.
`c1csc(CNc2nc(-c3ccc4c(c3)OCO4)nc3ccccc23)c1` gave p53ts 32C tox -12%, p53ts 39C tox -19% and FLuc inh -1%[2.29 µM].
Screening CCN1CCN(CCCNC(=O)c2cnn(-c3ccc(C)cc3)c2C2CCN(C(=O)OC(C)(C)C)CC2)CC1 returned p53ts 32C tox 6% and p53ts 39C tox 15%.
`Cc1ccc(NC(=O)c2c(C)oc3ccc(O)c(CN4CCCCC4)c23)cc1` gave p53ts 32C tox 0% and p53ts 39C tox -5%.
Screening CC(=O)OC[C@@H]1O[C@@H](O/N=C2/C[C@@H](O)[C@@H](O)[C@@H]3[C@@H]4C(=O)N(c5cccc(Oc6ccccc6)c5)C(=O)[C@H]4CC[C@H]23)[C@H](OC(C)=O)[C@H](OC(C)=O)[C@@H]1OC(C)=O returned p53ts 32C tox -1%[9.22 µM], p53ts 39C tox 5%[9.22 µM] and FLuc inh -4%[11.4 µM].
For COCCCNC(=O)c1ccc2c(c1)N(Cc1ccccc1)C(=O)c1ccccc1S2 the results were p53ts 32C tox -2% and p53ts 39C tox inconclusive.
Screening Cc1ccc(NC(=O)Cn2c(=O)n(CC(=O)NCCc3ccccc3)c(=O)c3ccccc32)cc1C returned p53ts 32C tox -28% and p53ts 39C tox 10µM*.
`O=C1[C@H]2[C@H]3[C@H](O)[C@H](O)C/C(=N/OC[C@@H](O)COCc4ccco4)[C@@H]3CC[C@@H]2C(=O)N1Cc1ccc2c(c1)OCO2` gave p53ts 32C tox -4%[9.22 µM], p53ts 39C tox 13%[9.22 µM] and FLuc inh 2%[11.4 µM].
Screening Cc1cc(=O)[nH]c(S/C=C/c2ccccc2)n1 returned p53ts 32C tox 6.3µM*, p53ts 39C tox 5µM* and FLuc inh 16µM*.
`CCCc1nc2ccccc2c(=O)n1/N=C/c1ccc(O)cc1` gave p53ts 32C tox 12%, p53ts 39C tox -7% and FLuc inh 1%.
For c1ccc2c(c1)CCCC2NC1=NCCC1 (stereo not drawn) the results were p53ts 32C tox -2%, p53ts 39C tox 5% and FLuc inh 1%.
Screening O=c1oc2ccccc2cc1-c1cn2cc(Cc3ccc(F)cc3)sc2n1 returned p53ts 32C tox -3% and p53ts 39C tox -6%.
`COc1ccccc1-c1cc(C(=O)Nc2cccnc2)no1` gave p53ts 32C tox inconclusive, p53ts 39C tox inconclusive and FLuc inh 13µM*.
Screening O=C(CSc1c2c(nc3ccc(Cl)cc13)CCCC2)N1CCN(C(=O)c2ccco2)CC1 returned p53ts 32C tox inconclusive, p53ts 39C tox 6.3µM* and FLuc inh 2%.
Screening Cc1ccc(C(=O)Nc2ccc3c(c2)nc2n3CCSC2)cc1 returned p53ts 32C tox 7.9µM*, p53ts 39C tox inconclusive and FLuc inh 7.9µM*.
Screening CN=c1scc(C)n1/N=C/c1ccc(O)cc1 returned p53ts 32C tox 7.9µM*, p53ts 39C tox inconclusive and FLuc inh 13µM*.
For O=C(NC1(C(F)(F)F)C(=O)Nc2c1c(=O)[nH]c(=O)n2CCc1ccccc1)c1ccc(Cl)cc1Cl (stereo not drawn) the results were p53ts 32C tox 2% and p53ts 39C tox 17%.
Nc1nc(CSc2n[nH]c(-c3ccccc3)n2)nc(Nc2ccccc2)n1 was read as p53ts 32C tox 11%, p53ts 39C tox 10% and FLuc inh -3%.
CCCCCn1c(=O)[nH]c2cc(C(=O)Nc3ccc(F)c(F)c3)ccc2c1=O was read as p53ts 32C tox 8% and p53ts 39C tox 23%.
Screening CO[C@@H]1/C=C\O[C@]2(C)Oc3c(C)c(O)c4c(O)c(c(/C=N\N5CCN(C)CC5)c(O)c4c3C2=O)NC(=O)/C(C)=C\C=C/[C@H](C)[C@H](O)[C@H](C)[C@H](O)[C@H](C)[C@H](OC(C)=O)[C@@H]1C returned FLuc inh -1%[11.4 µM].
For N#Cc1cccc(-c2nccc(-n3ccnc3)n2)c1 the results were p53ts 32C tox -10%, p53ts 39C tox -12% and FLuc inh 4%[2.29 µM].
Screening Cc1ccc(C2c3c(-c4ccccc4O)n[nH]c3C(=O)N2CCCO)cc1 (stereo not drawn) returned p53ts 32C tox 19% and p53ts 39C tox 1%.
For Cc1ccc(-n2c(C)cc(C(=O)COC(=O)c3c(C)noc3C)c2C)cc1 the results were p53ts 32C tox inconclusive, p53ts 39C tox inconclusive and FLuc inh 25µM*.
CCSc1ccc2c(c1)N(CCCN1CCN(C)CC1)c1ccccc1S2 was read as p53ts 32C tox 7%[20.6 µM], p53ts 39C tox -1%[20.6 µM] and FLuc inh -6%[25.5 µM].
Screening COC(=O)N1[C@H](C)C=C[C@]1(Cc1ccccc1)C(=O)NCc1ccc(N(C)C)cc1 returned p53ts 32C tox 2% and p53ts 39C tox -4%.
Screening CCOc1ccc2nc(N3CCN(C(=O)CS(=O)(=O)c4ccc(F)cc4)CC3)sc2c1 returned p53ts 32C tox 14µM* and p53ts 39C tox 6.3µM*.
`COc1ccc(N=[N+]([O-])c2ccc(OC)cc2)cc1` gave p53ts 32C tox -3%[1.84 µM] and p53ts 39C tox 16µM*.
CCc1cc(C(=O)Cc2nc3ccccc3[nH]2)c(O)cc1O was read as p53ts 32C tox -1%, p53ts 39C tox -19% and FLuc inh 10µM*.
Screening Cc1ccc(-n2c(SCC(=O)NCc3ccccc3)nc3n[nH]c(C)c3c2=N)cc1Cl returned p53ts 32C tox 6% and p53ts 39C tox 20µM*.
`c1ccc(-n2ncc3c(NCc4cccs4)ncnc32)cc1` gave p53ts 32C tox -6% and p53ts 39C tox -10%.
`CCNc1ncc2nc(-c3ccc(Cl)cc3)c(=O)n(-c3ccc(OC)cc3)c2n1` gave p53ts 32C tox -16%, p53ts 39C tox -8% and FLuc inh 1%[11.4 µM].
Cc1cc(C)c(Cn2c(C(O)c3ccccc3)nc3ccccc32)c(C)c1 (stereo not drawn) was read as p53ts 32C tox -16% and p53ts 39C tox 3.2µM*.
`COCCCNC(=O)CCc1c(C)nc2nc(-c3cc(OC)cc(OC)c3)nn2c1C` gave p53ts 32C tox 8% and p53ts 39C tox -14%.
Screening COc1cccc(C2C=C(c3ccc(C)cc3)Nc3c(C(=O)Nc4ccc(F)cc4)cnn32)c1OC (stereo not drawn) returned p53ts 32C tox 13% and p53ts 39C tox -7%.
Screening O=c1c(-c2ccc(F)c(F)c2)nc2cncnc2n1Cc1ccccc1 returned p53ts 32C tox -19%, p53ts 39C tox -7% and FLuc inh 0%[11.4 µM].
COc1cccc(CNC(=O)C(=O)NCC(c2cccs2)S(=O)(=O)c2cccs2)c1 (stereo not drawn) was read as p53ts 32C tox -3% and p53ts 39C tox -8%.
For Cc1ccc2c(c1)N(CC(=O)NCCN1CCOCC1)C(=O)CO2 the results were p53ts 32C tox -3%, p53ts 39C tox 4% and FLuc inh 4%.
`COc1ccc(-n2ncc3c(Nc4cccc(C)c4)ncnc32)cc1` gave FLuc inh 0%[25.5 µM].
